# Measurements taken from ChEMBL document CHEMBL4513216, “Probing the Open Global Health Chemical Diversity Library for Multistage-Active Starting Points for Next-Generation Antimalarials” (ACS Infect Dis, 2020).
# Screen size: about 69,000 compounds; about 8,600 (12%) showed an effect of 50% or more. The entries come from a sample that favours strong results as a whole.
# Test system: Plasmodium berghei
# Experiment: Screen against P. berghei liver stage (PbLuc), transformed with Luciferase, at 10uM
# Assay type: functional, HepG2
# Settings: tested at 10 uM
row,SMILES,INHIBITION [%]
1,Cc1ccnn1CC(=O)Nc1cc(-c2ccncc2)[nH]n1,63.4
2,Cc1noc(C(C)C)c1C(=O)NCc1ccc(N(C)C)c(F)c1,29.2
3,Cc1nnc(C(C)NCC2(c3ccc(Cl)cc3)CCOCC2)o1 (stereo not drawn),11.8
4,CC(C)(O)CNC(=O)NCc1nccn1CCc1ccccc1,-4.63
5,Cc1ccc(CN2CCC3(CC2)NC(=O)CC3c2ccncc2)cc1C (stereo not drawn),16.6
6,O=C(NC1CC1)c1ccnc(-c2cc(NCCO)nc3[nH]ccc23)c1,-20.1
7,Cc1ccc(-n2nnc(C(=O)NCC3(CO)CC3)c2C2CC2)cc1,33.3
8,Cc1nccn1CCCN1CCCC(c2nccn2CC2CCC2)C1 (stereo not drawn),41.8
9,Cc1nn(-c2ccccc2)c(C)c1-c1ccnc(N2CCCOCC2)n1,-54.3
10,Cc1nnsc1C(=O)N1CCCCC1c1cc2nc(C)c(C)c(O)n2n1 (stereo not drawn),19.3
11,O=C(NC1CC1)C1(Cc2ccccc2-c2ccncc2)CCOCC1,76.1
12,CNC(=O)c1cc2c(nc1NCC(C)C)CCN(S(=O)(=O)N(C)C)CC2,-23.4
13,COc1ncccc1CN1C[C@H]2C[C@@H](C(=O)NCC3CC3)N(C)[C@H]2C1,29.7
14,Cc1cccc(NCC(=O)Nc2cc(F)ccc2F)c1C(N)=O,-33.7
15,CCc1noc(CN2CCN(C(=O)N(C)C)CC2)n1,-27.3
16,CC(C)c1nc(O)c2nnn(C[C@H]3CCCN(Cc4ccsc4)C3)c2n1,32.3
17,CSc1nccc(N2CCC(NCc3nc(C)cc(C)n3)CC2)n1,8.7
18,CC(C)Cc1noc(CN2CCN(C(=O)c3cccs3)CC2)n1,0.891
19,Cc1ccc(NC2(C(=O)NCCCN)CCCC2)cc1,53.2
20,O=C([C@@H]1C[C@@H]2CCN(CCc3ccccc3)C[C@H]2O1)N1CCCC1,50
21,c1cc(CN2CCc3ncc(CN4CCOCC4)n3CC2)cs1,-36
22,CCCc1cc(=O)n(CC(=O)NCCOC)c(-n2nc(C)cc2C)n1,28.7
23,Cc1nc(COC(=O)c2cccnc2C)no1,32

row,SMILES,INHIBITION [%]
1,CC(C)CCN(C)Cc1ccccc1-c1nc(C(C)C)cc(=O)[nH]1,-6.83
2,Cc1c(C2CCCN(C(=O)c3cccnc3)C2)n2c(nc1=O)CCC2 (stereo not drawn),-73.1
3,c1cnnc(NCC2CN(CC3CCOCC3)CCO2)c1 (stereo not drawn),-35.7
4,CC(Nc1ncnc2c1NC(=O)CN2)c1ccccn1 (stereo not drawn),14.3
5,CC1CN(Cc2cc(C#N)ccc2F)CCN1Cc1nccn1C (stereo not drawn),22.95
6,CNc1ccc(CC2CCCN(C(=O)c3scnc3C)C2)nn1 (stereo not drawn),26.3
7,Cc1cnc(N2CCCC(c3ccccc3)C2)nc1-c1ncnn1C (stereo not drawn),39.3
8,CCN(CC)C(=O)[C@@H]1C[C@H](N)CN1c1noc(-c2ccccc2)n1,9.04
9,CC(C)[C@@H]1CN(C(=O)CN(C)Cc2ccccc2)C[C@H]1C(=O)O,47.9
10,COc1c(C2CCCN2Cc2nc(C3CC3)no2)c(C)nn1C (stereo not drawn),52.3
11,CCN1C(=O)CCC12CCCN(CCc1ccccc1)C2 (stereo not drawn),0.112
12,CCc1cc(N2CCN3CCCCC3C2)n2nccc2n1 (stereo not drawn),30.9
13,Cn1nccc1C(=O)N1CCOC(Cc2ccc(Cl)cc2)C1 (stereo not drawn),0.301
14,COc1ccc(-c2noc(C(CC(C)C)N3CCCCC3=O)n2)cn1 (stereo not drawn),51.7
15,Fc1cccc2ncnc(NCCCc3ccncc3)c12,73
16,COc1cc(C(=O)Nc2nc(C)no2)cc(Cl)c1OC,77
17,CCn1cc(CN2CCCN(C(=O)CCc3nccs3)CC2)cn1,1.78
18,CC(C)N(C)CC(=O)N(C)Cc1nc(C(F)(F)F)cs1,22.7
19,CNC(=O)NC(=O)CCSCc1cc(Cl)cc2cccnc12,-51.1
20,CC(C)n1nc2c(cc1=O)CN(Cc1nc(-c3ccco3)no1)CC2,54.4
21,COc1ccc(C(CNS(=O)(=O)c2cn(C)nc2C)N2CCCC2)cc1 (stereo not drawn),23.15
22,Cc1ccc(C2CSCCN2C(=O)c2cccnc2)cc1 (stereo not drawn),-39.8
23,O=S(=O)(NCC1CCN(c2cnccn2)CC1)C1CC1,27.5

row,SMILES,INHIBITION [%]
1,Cc1ccnc(N2CCCC(c3nccn3C(C)C)C2)n1 (stereo not drawn),15.8
2,Cc1ccn(CC(=O)NCCCOc2ccccc2F)c(=O)c1,10.9
3,CCc1noc(CS(=O)(=O)C/C=C/c2ccccc2)n1,12.4
4,Cc1ccc(CN2CCc3c(C(=O)N(C)C)nn(C)c3C2)s1,8.47
5,c1cncc(COCc2nnc3n2CCN(Cc2ccoc2)C3)c1,35.1
6,COCCn1c2c(ccc1=O)CC(NS(C)(=O)=O)CC2 (stereo not drawn),58.6
7,CN(C)S(=O)(=O)NC(=O)CC(c1ccccc1)C(F)(F)F (stereo not drawn),62.8
8,COCC(=O)N1CCc2cccc(S(=O)(=O)N3CCN(C)CC3)c2C1,8.51
9,Cn1cc(-c2nnn3c2COC(CNCc2cccnc2)C3)cn1 (stereo not drawn),27.4
10,COc1ccc(CNC(=O)Cc2csc(C(C)=O)c2)cc1,33
11,Cc1ncsc1CN1CC[C@](C)(O)[C@@H](Oc2cccc(F)c2)C1,33.7
12,Cc1ccc(OCC2CCCN(c3nc(CO)cs3)C2)cc1 (stereo not drawn),34.4
13,CC(=O)NCc1nnn2c1CN(c1ncccn1)CCC2,54.8
14,Cc1nnc(N2CCOC(C)(C(=O)N(C)C)C2)c2ccccc12 (stereo not drawn),-9.51
15,OC1(CNCc2ccc(F)c(C(F)(F)F)c2)CCOC1 (stereo not drawn),3.69
16,CNC(=O)N1C[C@@H]2C[C@H](C(=O)Nc3cccnc3)[C@H](C1)O2,54.4
17,N[C@@H]1c2ccccc2C2(CCN(C(=O)c3cncc(Cl)c3)CC2)[C@H]1O,8.5
18,CN(Cc1c(F)cccc1Cl)C(=O)CN(C)C1CCc2ccccc21 (stereo not drawn),85.1
19,Cc1noc(CNC(=O)CN(C)c2nc3c(C)ccc(C)c3s2)n1,57.8
20,COc1ccc(CN(Cc2cnc(N)nc2)CC2CCCO2)c(OC)c1 (stereo not drawn),23.2
21,O=S(=O)(c1ccc(-c2cnco2)cc1)N1CCCC(O)(CO)CC1 (stereo not drawn),-31.4
22,Cc1nc(CN2CCCC2Cn2cccn2)nc2ccccc12 (stereo not drawn),27.6
23,Cc1cccc(-c2noc(CN3CCn4c(nnc4C4CC4)C3)n2)c1,-14.8

row,SMILES,INHIBITION [%]
1,Nc1ncc(-c2csc(NC(=O)C[C@H]3COCCN3)n2)cn1,-7.79
2,CCS(=O)(=O)c1ccccc1N1CCC(NC(=O)NC2CCCC2)CC1,-28.9
3,CN1CCC(c2nnc(CN3CCOCC3)n2C)CC1,27.7
4,COc1ccc(OC)c(C(O)CN2CCN(c3cccc(C)c3)CC2)c1 (stereo not drawn),34.5
5,Cc1cccc(C(=O)N2CCSCC2)c1NC(=O)c1ccsc1,1.56
6,O=C(N1CCCC1)N1C[C@H]2CCC[C@@]2(COCc2ccccn2)C1,63.8
7,CC(C)c1nc(CN(C)Cc2ccc(F)cc2)cs1,20.4
8,Cc1nc(C2CCCN(C(=O)c3cc4c(s3)CCCC4)C2)no1 (stereo not drawn),11.2
9,c1cnn(CC2CN(c3ncnc4[nH]ccc34)CCO2)c1 (stereo not drawn),13.3
10,CC(C)CCN1CC2(CCCN(C(=O)CNC(=O)N(C)C)C2)CCC1=O (stereo not drawn),19.4
11,CSc1ccc(CN(C)C(=O)c2cc3c([nH]c2=O)CCCC3=O)cc1,7.99
12,O=C(c1cccs1)N1CC[C@H]2C[C@@H](c3nnc(C4CC4)o3)O[C@@H]2C1,26.7
13,CCN1CCCC1CNCc1cc2cc(OC)ccc2[nH]c1=O (stereo not drawn),72.2
14,Cc1cccc(C(=O)N2C[C@@H]3CC[C@H]2CN(S(=O)(=O)N(C)C)C3)n1,18.2
15,COc1ccc(C(=O)NCc2ccco2)nn1,9.4
16,Cc1ccc(NC2CCN(C(=O)c3cccc4cccnc34)CC2)nn1,11.9
17,COc1c(CNCc2ccc(CN(C)C)cc2)c(C)nn1C,-15.8
18,CC(C)C(c1cccnc1)N(C)C(=O)Cc1c(F)cccc1F (stereo not drawn),41.8
19,CCS(=O)(=O)c1ccc(N2CCC(NC(C)=O)CC2)cc1,19.7
20,CN1[C@@H](c2ccccc2)[C@@H](C(=O)NCc2ccccn2)C[C@@]1(C)C(=O)O,60.1
21,COC1CCN(CCNc2ncc(Br)cc2C)CC1,41.5
22,CCc1nnc2n1CCN(C(=O)Cc1nc(-c3ccco3)oc1C)C2,-17.6
23,CC(=O)Nc1ccsc1C(=O)N1CC[C@H]2CC[C@@H](C1)N2C,33.3

row,SMILES,INHIBITION [%]
1,COCCN(Cc1ccccc1Cl)c1nc(CCN)nc2ccccc12,47.3
2,CCc1cc(N(C)Cc2ncc[nH]2)nc(N2CCOCC2)n1,25.8
3,Cc1cc(N(C)CC2COc3ccccc3O2)nc(C)n1 (stereo not drawn),83.5
4,N#Cc1ccc(NC2CCN(Cc3ccccn3)CC2)c(F)c1,-5.78
5,COc1ccc(CNC(=O)Nc2ccc(S(=O)(=O)C(F)F)cc2)cc1,66.2
6,O=C(c1ccc2sccc2c1)N1CCC(C(=O)O)(n2cccn2)CC1,-16.6
7,N#Cc1ccc(C(=O)N2C[C@H](OCc3cccnc3)[C@H]3COC[C@H]32)cc1,-5.31
8,COc1ccccc1CC1CCCN(CCC#N)C1 (stereo not drawn),9.32
9,CCc1csc(CNC2CCN(Cc3ccccc3)C2)n1 (stereo not drawn),64
10,CC(C)[C@H]1CN(CCCO)C[C@@H]1NC(=O)CCC(F)(F)F,20.2
11,O=C(Cc1ccsc1)N1C[C@@H]2CN(Cc3ccoc3)CCO[C@@H]2C1,16.5
12,CC(C)CC(CNC(=O)NCc1cc[nH]n1)N1CCOCC1 (stereo not drawn),52
13,CN(CC(=O)NCC(F)(F)F)C(=O)c1ccc(=O)[nH]c1,-10.8
14,CCN1CCC2(CC1)CC(NCc1cccc(C)n1)c1ccccc1O2 (stereo not drawn),-4.88
15,CCC(C)(CC)NC(=O)COc1nn(C)c2nc(C)cc(C)c12,48.1
16,CNC(=O)COC1COC2(CCN(c3ncccn3)CC2)C1 (stereo not drawn),27.5
17,CN(C)S(=O)(=O)N1CCC(c2n[nH]cc2-c2ccnc(N)c2)C1 (stereo not drawn),-9.215
18,Cc1cc(CNCC2(O)CCOCC2)ccc1Br,54.4
19,O=C1CCCN1CCN1CC[C@@]2(O)CCN(c3ncccn3)C[C@H]2C1,51.2
20,CCCc1nc(NCCCn2cccn2)c2c(n1)c(C)nn2CC,27.5
21,Cc1nnc(C2Cc3ccccc3CN2Cc2nc(C3CC3)no2)o1 (stereo not drawn),23.7
